TCR-CD3 inh: inhibitors of human TCR-CD3 interaction, primary screen, biochemical, fluorescence, TAMRA-labeled TCR probe; AID 651800, 2012; T-cell receptor (TCR); inhibition, % at 9.4 µM; 360,000 tested, 0.37% active; in the data active means inhibition above about 19%;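 further: recombinant mutant TCR 2C K166C tagged with TAMRA read by polarization; 0% = receptor in buffer alone and 100% = receptor with positive control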
PME-1 primary: PME-1 inhibitors via competitive probe labeling, primary screen, biochemical, fluorescence polarization, FP-Rh probe, HTS; Protein phosphatase methylesterase 1 (Homo sapiens), Q9Y570; recombinant PME-1; inhibition, % at 5.9 µM; 320,000 tested, 0.53% active;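 active means inhibition above the campaign mean of all compounds plus 3 SD, cut at about 26% in these data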;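 further: competitive labeling of PME-1 active site by serine hydrolase directed probe; 0% = PME-1 with DMSO and 100% = wells lacking PME-1 enzyme; inhibitors block probe labeling so polarization falls and inhibition rises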
PRMT1 FP inh: PRMT1 methyltransferase inhibitors, primary screen, biochemical, fluorescence polarization; Protein arginine N-methyltransferase 1 (Homo sapiens), Q99873; recombinant PRMT1, activity-based probe fluorescence polarization; inhibition, % at 2.79 µM; 370,000 tested, 1.3% active;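 active means inhibition above about 21% made by adding two undisclosed values, limit read from the data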
SIAE primary: human SIAE inhibitors, primary screen, biochemical, fluorescence polarization, FP-Rh probe, 1536-well HTS; SIAE FP-Rh probe binding; Sialate O-acetylesterase (Homo sapiens), Q9HAT2; inhibition, % at 9.66 µM; 370,000 tested, 0.69% active; AID 1053197, 2014;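 active means inhibition above a cutoff: mean of compounds within the control limits plus 3 SD of those, cut at about 17% in these data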;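 further: 0% = plate median of compound wells and 100% = probe without SIAE protein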
Fam108B inh: mouse Fam108B serine hydrolase inhibitors, primary screen, counter-screen for RBBP9 inhibitor project, biochemical, fluorescence polarization. recombinant Fam108B, FP-Rh probe fluorescence polarization. inhibition, % at 9.51 µM. 300,000 tested, 0.33% active. AID 1947, 2009;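 active means inhibition above the screen mean inhibition plus 3 SD, computed separately per campaign, cut at about 18% in these data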;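 further: inhibitors lower polarization as less probe binds the enzyme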
PAD4 inh: human PAD4 inhibitors, primary screen, biochemical, fluorescence polarization, 1536-well format; Protein-arginine deiminase type-4 (Homo sapiens), Q9UM07; recombinant PAD4, RCA probe fluorescence polarization; inhibition, % at 6.36 µM; 330,000 tested, 0.41% active; AID 485272, 2010;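 active means percent inhibition above a cutoff equal to the mean of all tested compounds plus 3 SD, cut at about 15% in these data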;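 further: 0% = PAD4 with RCA probe and DMSO and 100% = probe without PAD4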
Target sequence (Q9UM07 whole entry, looked up): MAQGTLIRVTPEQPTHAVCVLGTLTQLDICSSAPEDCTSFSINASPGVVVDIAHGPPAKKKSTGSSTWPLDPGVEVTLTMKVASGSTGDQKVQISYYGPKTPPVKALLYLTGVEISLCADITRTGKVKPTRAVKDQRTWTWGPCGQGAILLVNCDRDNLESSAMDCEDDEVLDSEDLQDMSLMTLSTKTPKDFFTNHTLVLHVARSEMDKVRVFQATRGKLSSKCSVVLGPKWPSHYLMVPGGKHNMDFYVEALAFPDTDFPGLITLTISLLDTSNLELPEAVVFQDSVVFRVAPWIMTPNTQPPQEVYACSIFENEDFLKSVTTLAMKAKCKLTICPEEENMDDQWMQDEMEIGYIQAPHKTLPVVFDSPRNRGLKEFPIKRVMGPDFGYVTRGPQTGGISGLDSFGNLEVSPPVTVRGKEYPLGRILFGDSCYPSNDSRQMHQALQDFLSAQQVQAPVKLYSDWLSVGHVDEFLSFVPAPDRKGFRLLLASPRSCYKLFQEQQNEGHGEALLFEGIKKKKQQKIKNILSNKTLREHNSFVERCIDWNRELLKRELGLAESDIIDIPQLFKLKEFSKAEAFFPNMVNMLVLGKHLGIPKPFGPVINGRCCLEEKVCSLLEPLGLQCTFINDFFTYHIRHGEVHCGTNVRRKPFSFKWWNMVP
PRMT1 confirm: PRMT1 methyltransferase inhibitors, confirmation, biochemical, fluorescence polarization, triplicate. shares compounds with PRMT1 FP inh. recombinant His-PRMT1, activity-based probe fluorescence polarization. inhibition, % at 2.79 µM. 3,300 tested, 42% active;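 active means mean inhibition across replicates above the hit cutoff derived for the earlier primary screen, cut at about 22% in these data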
The depositor's hits bear a star; x = no result shown. Hits are enriched below; roughly 2.6% of the tested compounds scored in any of these assays.

SMILES	TCR-CD3 inh	PME-1 primary	PRMT1 FP inh	SIAE primary	Fam108B inh	PAD4 inh	PRMT1 confirm
O=C1CSC(=S)N1N=Cc1ccccc1O	1	x	53*	4	x	x	74*
CCC(CO)Nc1cccc2c1S(=O)(=O)N(Cc1cn(Cc3cccc(F)c3)nn1)Cc1ccccc1O2 (centres undefined)	x	x	-2	-72	x	x	x
Cc1ccccc1CSCC1Nc2ccc(C(=O)NCCc3ccccc3)cc2NC1=O (centres undefined)	-9	x	49*	-25	x	x	65*
O=C(CCCc1nc2ccccc2s1)N1CCN(c2ccccc2F)CC1	5	-3	-6	4	4	0	x
CN(C)c1ccc(S(=O)(=O)NCC(=O)NCc2ccccc2)cc1[N+](=O)[O-]	3	5	27*	-1	4	2	26*
Brc1ccc2cccnc2c1	-4	-2	4	-4	-1	3	x
Cc1ccc(CNC(=O)c2ccc(NC(=O)CCS(=O)(=O)c3cccs3)cc2)cc1	3	-8	35*	0	-1	-2	2
CC(C)(C)C(=O)Nc1c2c(nn1-c1cccc(Cl)c1)CS(=O)(=O)C2	2	-3	3	-11	-1	-1	x
O=C(O)CC(=O)NC12CC3CC(CC(C3)C1)C2	3	0	3	0	4	3	x
N#Cc1ccc(/C=C2\CC3(OC(=O)c4ccco4)CCCN2C3)cc1 (centres undefined)	x	x	0	-1	x	x	x
Cc1cc(C)c2c(=O)n(CC(=O)N3CCC(N4CCCCC4)CC3)sc2n1	8	2	78*	-2	1	-2	4
CC#CC(=O)N1CCC(Oc2cccc(C(=O)NCc3ccccn3)c2)CC1	9	8	74*	9	-3	2	2
CC(C)C(NC(=O)C1CCCCC1)C(=O)NCCc1ccccc1 (centres undefined)	1	-10	25*	7	1	4	-1
O=C(O)c1cccc(N2C(=O)C=CC2=O)c1	3	x	59*	10	x	x	84*
COc1cc(O)c(C=NN2C(=O)CSC2=S)c(OC)c1	14	x	27*	2	x	x	32*
CN1C(=O)c2cc(NC(=O)Nc3ccccc3F)ccc2OC[C@H]2O[C@@H](CC(=O)NCc3ccc(-c4ccccc4)cc3)CC[C@@H]21	x	x	-2	-18	x	x	x
COCc1cc(=O)n2[nH]c(-c3ccsc3-n3c(C)ccc3C)cc2n1	-6	-6	45*	-11	-1	-3	4
N#Cc1c(-c2ccco2)nc(SCC(=O)Nc2cccc(Cl)c2)[nH]c1=O	14	-13	46*	-28	-8	-1	11
CN1/C(=C/C(=O)c2ccc(Cl)cc2)Sc2cc3c(cc21)OCO3	5	7	33*	0	-2	-1	3
CN1CCN(C(=S)c2ccc([N+](=O)[O-])cc2)CC1	1	-4	36*	2	3	-5	45*
CCOc1ccc(C(=O)N/N=C/c2ccc(-c3ccc(S(=O)(=O)Nc4ncccn4)cc3)o2)cc1	9	-7	1	-6	-3	-2	x
O=C(CN[C@@H](Cc1c[nH]c2ccccc12)C(=O)NCCc1c[nH]c2ccccc12)NC1CCCCC1	x	x	2	7	x	x	x
O=C1CCCC2=C1C(c1ccc(O)c(O)c1)Nc1ccc3ccccc3c12 (centres undefined)	4	-1	17	9	-3	-2	x
Cc1ccc(NC(=O)/C=C\C(=O)NCC(=O)O)cc1C	-4	-6	40*	5	0	-6	3
CCCCS(=O)(=O)N1C2=NC3=C(C(=O)N(CCOC)C3=O)C3N(C)c4ccccc4[C@]23C[C@H]1CO (some centres undefined)	x	x	2	4	x	x	x
CNC(=O)C[C@H]1CC[C@H]2[C@@H](COc3ccc(NC(=O)Nc4ccccc4)cc3C(=O)N2C)O1	x	x	-2	-5	x	x	x

Compound activity: PubChem BioAssay, The Scripps Research Institute Molecular Screening Center
